From PubChem BioAssay (EPA / NIEHS)
Records with an inconclusive call do not appear. Active and inactive are the calls of the source. The calls were made as follows: active = hit-call score of the fitted dose curve at least 0.9, where 1 is the maximum; inconclusive = response in the unintended direction; inactive = score below 0.9.

Target: Cellular tumor antigen p53 (Homo sapiens) (UniProt P04637)
Test: TOX21_p53_BLA_p5_ratio: Tox21 HCT-116 p53 Agonism Beta-lactamase Assay, Ratio, Phase 5 (AID 2283599)
Summary of the method: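 Beta-lactamase reporter ratio (blue 460 nm over green 530 nm, 405 nm excitation) after 2 h CCF4-AM loading, in HCT-116 cells exposed 16 h at 37 C to compounds pinned at 217-fold dilution. Increases relative to DMSO baseline scored.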

Cellular tumor antigen p53 (Homo sapiens), sequence (P04637 whole entry, looked up): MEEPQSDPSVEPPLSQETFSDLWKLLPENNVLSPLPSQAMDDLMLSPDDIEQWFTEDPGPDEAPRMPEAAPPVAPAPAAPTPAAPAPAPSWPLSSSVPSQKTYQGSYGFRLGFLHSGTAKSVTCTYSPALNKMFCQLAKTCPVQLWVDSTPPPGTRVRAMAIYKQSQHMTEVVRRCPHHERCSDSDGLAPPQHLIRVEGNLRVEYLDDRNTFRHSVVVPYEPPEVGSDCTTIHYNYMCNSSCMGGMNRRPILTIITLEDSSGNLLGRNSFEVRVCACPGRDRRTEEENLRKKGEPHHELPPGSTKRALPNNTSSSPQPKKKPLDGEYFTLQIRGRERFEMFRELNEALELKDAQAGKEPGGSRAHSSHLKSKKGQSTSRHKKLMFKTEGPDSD

SMILES | outcome
CNC(=O)N(C)c1nnc(C(C)(C)C)s1 | inactive
Clc1nc(Cl)nc(Nc2ccccc2Cl)n1 | inactive
COP(=O)(OC)O/C(C)=C/C(=O)N(C)C | inactive
CN=C=S | inactive
CCOP(=S)(OCC)Oc1nc(Cl)n(C(C)C)n1 | inactive
N#CN=C1SCCN1Cc1ccc(Cl)nc1 | inactive
COC(=O)c1c(C(F)F)nc(C(F)(F)F)c(C2=NCCS2)c1CC(C)C | inactive
O=P(O)(O)CCCl | inactive
Clc1cccc(C(Cl)(Cl)Cl)n1 | inactive
COc1cc(Cl)c(OC)cc1Cl | inactive
CC(C)C1(C)N=C(c2ncccc2C(=O)O)NC1=O (centres undefined) | inactive
CC1(C)CON(Cc2ccccc2Cl)C1=O | inactive
COC(=O)NC(=S)Nc1ccccc1NC(=S)NC(=O)OC | inactive
CCOc1nc(C(Cl)(Cl)Cl)ns1 | inactive
CCSC(=O)N1CCCCCC1 | inactive
Cc1cc(C)nc(Nc2ccccc2)n1 | inactive
COc1cc(OC)nc(NC(=O)NS(=O)(=O)c2ncccc2OCC(F)(F)F)n1 | inactive
CCN(CC)c1nc(C)cc(OP(=S)(OC)OC)n1 | inactive
CCOc1nc(F)cc2nc(S(=O)(=O)Nc3c(Cl)cccc3Cl)nn12 | inactive
CNC(=O)Oc1cccc2ccccc12 | inactive
N#Cc1c(Cl)cccc1Cl | inactive

Test system: not listed separately
Test: TOX21_p53_BLA_p5_viability: Viability Assessment in the Tox21 HCT-116 p53 Agonism Beta-lactamase Assay, Phase 5 (AID 2283600)
Summary of the method: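 ATP luminescence (CellTiter-Glo, 30 min, RT) served as the viability read-out, with loss of signal indicating cytotoxicity. Compounds in DMSO were pinned at a 217-fold dilution onto 4000 cells/well and incubated 16 h, 37C.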

SMILES | outcome
CNC(=O)N(C)c1nnc(C(C)(C)C)s1 | inactive
Clc1nc(Cl)nc(Nc2ccccc2Cl)n1 | inactive
Nc1cnn(-c2ccccc2)c(=O)c1Cl | inactive
CN/C(=N\[N+](=O)[O-])NCc1cnc(Cl)s1 | inactive
CN=C=S | inactive
Cc1cnc(C2=NC(C)(C(C)C)C(=O)N2)c(C(=O)O)c1 (centres undefined) | inactive
COC(=O)c1c(C(F)F)nc(C(F)(F)F)c(C2=NCCS2)c1CC(C)C | inactive
O=P(O)(O)CCCl | inactive
Clc1cccc(C(Cl)(Cl)Cl)n1 | inactive
CC(C)C1(C)N=C(c2ncccc2C(=O)O)NC1=O (centres undefined) | inactive
COC(=O)NC(=S)Nc1ccccc1NC(=S)NC(=O)OC | inactive
CCOc1nc(C(Cl)(Cl)Cl)ns1 | inactive
CCSC(=O)N1CCCCCC1 | inactive
CCC(C)n1c(=O)[nH]c(C)c(Br)c1=O (centres undefined) | inactive
Cc1cc(C)nc(Nc2ccccc2)n1 | inactive
CS(=O)(=O)c1cc(C(F)(F)F)ccc1C(=O)c1cnoc1C1CC1 | inactive
CCCCOCN(C(=O)CCl)c1c(CC)cccc1CC | inactive
CNC(=O)Oc1cccc2ccccc12 | inactive
